Screening data from PubChem.
Compounds with a hit are over-represented: about 12% of the library has one in this group of screens.
Sfp inh = qHTS Assay for Inhibitors of Bacillus subtilis Sfp phosphopantetheinyl transferase (PPTase); Biochemical Sfp PPTase activity, qHTS; 3.5% of 310,000 active; Potency, µM, hits mostly inhibitors; 4'-phosphopantetheinyl transferase ffp (Bacillus subtilis), Q9F4F7;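 note: the enzyme is Sfp with the accession as filed and its product quenches rhodamine fluorescence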
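Compounds were incubated with enzyme (final 15 nM) for 15 min at room temperature before substrate addition started the reaction. Fluorescence at 525 nm excitation, 598 nm emission was recorded immediately and after 30 minutes.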
BAZ2B block = qHTS Assay for Inhibitors of BAZ2B | Bromodomain adjacent to zinc finger domain protein 2B (Homo sapiens), Q9UIF8 | AlphaScreen BAZ2B-H3K14Ac peptide displacement | Potency, µM (series often up to 114 µM), actives largely listed as inhibitors | 4.4% of 360,000 active; note: nearly all actives have a fitted effect of over 60% in size
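BAZ2B (50 nM) with biotin-H3(5-23)K14Ac peptide (50 nM) in PBS pH 7.4, 0.01% Tween-20, preformed 30 min, then compound 30 min at room temperature; top concentration 110uM. AlphaScreen streptavidin donor/nickel chelate acceptor beads (10 ug/mL final), 20 min dark, signal read.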
JMJD2A Tudor = qHTS Assay for Inhibitors of JMJD2A-Tudor Domain; AlphaScreen JMJD2A-Tudor / H3K4me3 peptide binding; Potency, µM (highest dose often 114 µM), actives largely listed as inhibitors; Lysine-specific demethylase 4A (Homo sapiens), O75164; 4.4% of 390,000 active; note: nearly all actives have a fitted effect of over 50% in size
HP1b chromo inh = HTS for Inhibitors of HP1-beta Chromodomain Interactions with Methylated Histone Tails. AlphaScreen HP1-beta / biotin-H3K9me3 peptide binding. Potency, µM (doses to about 114 µM), usual class: inhibitors. 0.56% of 390,000 active. AID 540317, 2011; note: nearly all actives have a fitted effect of over 70% in size
Target sequence (P83916 whole entry, looked up): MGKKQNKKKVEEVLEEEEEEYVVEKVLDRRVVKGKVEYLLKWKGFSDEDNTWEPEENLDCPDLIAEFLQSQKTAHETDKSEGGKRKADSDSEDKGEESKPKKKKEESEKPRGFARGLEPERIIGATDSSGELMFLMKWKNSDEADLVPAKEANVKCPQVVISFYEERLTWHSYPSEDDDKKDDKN
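Compound inhibition of the preformed complex between 50 nM HP1-beta and 50 nM biotinylated H3K9me3 peptide was read by AlphaScreen. Buffer was PBS pH 7.4 with 0.01% Tween-20. Incubations ran 30 min at room temperature, with 10 ug/mL donor/acceptor beads.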
G9a block = qHTS Assay for Inhibitors of Histone Lysine Methyltransferase G9a | Histone-lysine N-methyltransferase EHMT2 (Homo sapiens), Q96KQ7 | G9a H3K9 monomethylation, AlphaScreen, 2 h | Potency, µM (top dose mostly 102 µM), actives largely listed as inhibitors | 8.8% of 350,000 active; note: nearly all actives have a fitted effect of over 75% in size
Target sequence (Q96KQ7 913-1193 limits assumed): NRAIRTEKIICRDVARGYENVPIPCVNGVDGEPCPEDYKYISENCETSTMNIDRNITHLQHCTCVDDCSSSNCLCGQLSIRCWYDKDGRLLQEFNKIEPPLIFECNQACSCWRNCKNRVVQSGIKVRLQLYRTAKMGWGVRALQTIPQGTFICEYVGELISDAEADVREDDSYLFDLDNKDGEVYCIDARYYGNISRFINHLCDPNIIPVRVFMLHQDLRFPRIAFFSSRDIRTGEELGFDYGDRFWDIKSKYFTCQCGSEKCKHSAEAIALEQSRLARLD
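Methyltransferase reactions run at room temperature for 2 h (20 nM enzyme, 500 nM biotin-H3K9 peptide, 20 uM SAM) after a 15 min compound preincubation; product detected by AlphaScreen beads and anti-H3K9me1 antibody.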
Of the large screens only hits and unclear results are named; the others gave an inactive call. Calls come from the whole dose curve; as a rule, active = well fitted curve in the direction sought with a large enough effect; inconclusive = small, poorly fitted or top-dose-only effect, or another doubt; inactive = no such curve, though single readings can be large; an effect the other way counts as inactive or inconclusive.

CCc1ccc(-n2c(=O)c3c4c(sc3n(CC(=O)c3ccc(F)cc3)c2=O)CCC4)cc1	none (no result: Sfp inh)
CCOC(=O)C1(Cc2ccccc2C)CCCN(Cc2ccc(NC(C)=O)cc2)C1 (configuration not stated)	none
Cn1c(CSCc2ccc(Cl)cc2)n[nH]c1=S	JMJD2A Tudor inconclusive, G9a block 10µM
CCOc1cccc(=O)c2c(C)n(Cc3ccccc3)c(C)c12	BAZ2B block inconclusive, JMJD2A Tudor inconclusive (no result: G9a block)
S=c1[nH]nc(-c2cc(-c3ccccn3)nc3ccccc23)o1	G9a block inconclusive
CCOc1ccc(-n2c(O)cc(=O)[nH]c2=O)cc1	Sfp inh inconclusive, G9a block 71µM
O=C(COC(=O)c1ncc(Cl)c(Cl)c1Cl)Nc1ccc(Cl)cn1	G9a block 45µM (no result: Sfp inh)
O=C(O)C1C2C=CC(O2)C1C(=O)Nc1ccccc1C(F)(F)F (configuration not stated)	Sfp inh 28µM, JMJD2A Tudor 79µM, HP1b chromo inh 79µM, G9a block 3.2µM
CCNc1nc(NCC)nc(N/N=C/c2ccc([N+](=O)[O-])o2)n1	BAZ2B block inconclusive, G9a block 1.78µM
CN1CCN(Cc2oc(CO)cc(=O)c2O)CC1	BAZ2B block inconclusive, JMJD2A Tudor 56µM, G9a block inconclusive
CC(C)C(N)C(=O)O (configuration not stated)	Sfp inh inconclusive (no result: BAZ2B block, JMJD2A Tudor, HP1b chromo inh)
Oc1ccc(O)cc1	Sfp inh inconclusive, G9a block 6µM (no result: BAZ2B block, JMJD2A Tudor, HP1b chromo inh)
COc1ccccc1N1CCN(C(=O)CCn2nc(C)c(S(=O)(=O)N3CCCC3)c2C)CC1	none (no result: Sfp inh)
O=C(Nc1c2ccccc2nc2ccccc12)C(Cl)(Cl)Cl	G9a block 44.7µM
Cc1ccc(-c2csc3ncnc(SCc4ccc(C(=O)O)cc4)c23)cc1	Sfp inh 50.1µM, BAZ2B block 50.1µM, JMJD2A Tudor inconclusive (no result: G9a block)
COc1nccnc1NS(=O)(=O)c1ccc(NC(=S)NC(=O)c2cccc(F)c2)cc1	BAZ2B block inconclusive, JMJD2A Tudor inconclusive, G9a block inconclusive
NCC(=O)O	none (no result: BAZ2B block, JMJD2A Tudor, HP1b chromo inh, G9a block)
CCC(CC)c1nnc(NC(=O)C2CC(=O)N(C3CCCC3)C2)s1 (configuration not stated)	Sfp inh 50µM, G9a block 11µM
CC(C)(C)OC(=O)N[C@@H](CCCCNC(=O)OCc1ccccc1)c1nnc([C@H](CCCCNC(=O)OCc2ccccc2)NC(=O)OC(C)(C)C)o1	none
COc1ccccc1-c1oc2ccccc2c(=O)c1O	none (no result: BAZ2B block, JMJD2A Tudor, HP1b chromo inh, G9a block)
Cc1noc(C)c1C(=O)Nc1sc2c(c1C(N)=O)CCCCC2	Sfp inh 45µM, BAZ2B block inconclusive, G9a block inconclusive
O=C(NCC1CC1)c1ccc2c3n(nc2c1)-c1ccc(Cl)cc1CO3	none (no result: Sfp inh, BAZ2B block, G9a block)
CCc1ccc(S(=O)(=O)N/N=C(/C)c2ccncc2)cc1	G9a block 40µM
O=C(NCCc1ccc(Cl)cc1)c1cnc2sc(N3CCCCC3)nn2c1=O	none (no result: Sfp inh)
COc1ccc(C(=S)Nc2ccc(C)cc2)cc1	Sfp inh 32µM, HP1b chromo inh inconclusive, G9a block 10µM
CSc1ccccc1-c1n[nH]c(=S)o1	JMJD2A Tudor inconclusive, G9a block 6.31µM
COc1ccc(CN(CC(=O)NC(C)C)C(=O)CCC(=O)Nc2nccs2)cc1	none
O=[N+]([O-])c1cc(C(F)(F)F)ccc1NCCc1c[nH]c2ccccc12	BAZ2B block 11µM, JMJD2A Tudor 22µM, HP1b chromo inh inconclusive, G9a block inconclusive
Cc1ccc(NC(=S)NCC2CCCO2)cc1C (configuration not stated)	none
CCN(CC)c1ccc(NC(=S)NCC2CCCO2)cc1 (configuration not stated)	BAZ2B block 45µM, JMJD2A Tudor inconclusive, HP1b chromo inh inconclusive, G9a block inconclusive
Cc1noc(C)c1S(=O)(=O)N1CCN(S(=O)(=O)c2ccccc2C#N)CC1	none
C=CCOC(=O)C1=C(C)NC(SCC(=O)NC(=O)OCC)=C(C#N)C1c1cccnc1 (configuration not stated)	Sfp inh inconclusive, G9a block 50µM
COc1ccc(N2CCN(C(=O)c3ccc(C(C)(C)C)cc3)CC2)cc1	Sfp inh inconclusive, BAZ2B block 45µM, JMJD2A Tudor 56µM, HP1b chromo inh inconclusive, G9a block inconclusive
Cc1ccc(C2=[N+]([O-])C3(CCCCC/C3=N\NC(N)=S)N(O)C2(C)C)o1 (configuration not stated)	Sfp inh 71µM, BAZ2B block inconclusive, G9a block inconclusive (no result: JMJD2A Tudor, HP1b chromo inh)
COc1ccc(C2=NS(=O)(=O)N(C)C(C(=O)Nc3ccc4c(c3)OCO4)=C2)cc1OC	BAZ2B block inconclusive, JMJD2A Tudor inconclusive, G9a block 35.5µM
COc1cccc(Cn2c(=O)c(-c3ccccc3)nc3cncnc32)c1	none (no result: BAZ2B block, JMJD2A Tudor, HP1b chromo inh)
O=C(NCCCN1CCCCC1)C1CCN(S(=O)(=O)N2CCC3(CC2)OCCO3)CC1	none
Cn1ccnc1-c1nc2ccccc2[nH]c1=O	BAZ2B block 17.8µM, JMJD2A Tudor 35.5µM, G9a block 2.51µM
COC(=O)CSc1nc2cc3c(cc2cc1C)OCO3	G9a block inconclusive
COc1cc(/C=N/Nc2ccc([N+](=O)[O-])cn2)cc(OC)c1O	G9a block 8.9µM
Cc1cccc(Cn2c(SCc3ccc(C(=O)N4CCCCCC4)cc3)nc3ccncc32)c1	none (no result: Sfp inh)
CC(=O)c1ccc(S(=O)(=O)Nc2ccc(-c3ccc4nnc(C)n4n3)cc2)cc1	BAZ2B block 71µM
CCCc1nnc(N2C(=O)c3oc4ccc(F)cc4c(=O)c3C2c2ccc(C(=O)OC)cc2)s1 (configuration not stated)	G9a block inconclusive (no result: Sfp inh)
CCCn1c2ccccc2c2cnn(CC(=O)Nc3ccc(C)cc3Br)c(=O)c21	none (no result: Sfp inh)
COc1ccc(CCn2c(-c3ccc(C(C)(C)C)cc3)n[nH]c2=S)cc1OC	JMJD2A Tudor 18µM, G9a block inconclusive
Cc1nnc(NC(=O)CSc2nccn2Cc2ccc(F)cc2)s1	none
Cc1ccc(-c2csc3ncnc(OCC(=O)NC(=O)NCc4ccco4)c23)cc1	Sfp inh inconclusive, BAZ2B block inconclusive, G9a block 56µM
Cc1cc(C=O)c(C)n1-c1ccc(Oc2ccc([N+](=O)[O-])cn2)cc1	BAZ2B block inconclusive
O=C(NN=Cc1c(O)ccc2ccccc12)c1ccncc1	JMJD2A Tudor 79.4µM (no result: Sfp inh, BAZ2B block, G9a block)
